Tests used:
Experiment in all cases: growth AUC relative to DMSO control (median of replicates) (fraction); higher = more growth (less inhibition), active = hit call of the paper
Conditions in all cases: 20 µM; 24 h;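 active = AUC reduced over 20% with Padj below 0.05 in at least 2 of 3 replicates; inactive = otherwise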
[1] = system: Akkermansia muciniphila
In short: (§1)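 Starting at OD600 0.05, gut bacterial monocultures in mGAM were grown anaerobically at 37 °C with 20 µM compound (1% DMSO) under pierced gas-permeable seals. OD600 was read every hour for 24 h, and the lowest OD of each curve was set to 0. Area under the growth curve was normalised to the plate median of solvent-only wells, or to row and column medians on the industrial chemical plate, and the median of three biological replicates grown on separate days is given.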

[2] = system: Bacteroides caccae
In short: as §1

[3] = system: Bacteroides clarus
In short: as §1

[4] = system: Bacteroides dorei
In short: as §1

[5] = system: Bacteroides stercoris
In short: as §1

[6] = system: Bacteroides thetaiotaomicron
In short: as §1

[7] = system: Bacteroides uniformis
In short: as §1

[8] = system: Bifidobacterium longum subsp. longum
In short: as §1

[9] = system: Clostridium difficile
In short: as §1

[10] = system: Collinsella aerofaciens
In short: as §1

Measured: growth AUC

CCSC(C)CC1CC(=O)C(/C(CC)=N/OC/C=C/Cl)=C(O)C1 (mixture of isomers)
inactive: [1] 1.13 | [2] 1.05 | [3] 1.03 | [4] 1.01 | [5] 1.11 | [6] 1.01 | [7] 1.02 | [8] 1.01 | [9] 1.04 | [10] 1.04

Oc1cccc2cccnc12
inactive: [1] 0.981 | [2] 0.994 | [3] 1.01 | [4] 0.993 | [5] 1.12 | [6] 0.984 | [7] 0.988 | [8] 1.14 | [9] 0.959 | [10] 0.963

COP(=O)(OC)O/C(=C/Br)c1ccc(Cl)cc1Cl
inactive: [1] 1.06 | [2] 1 | [3] 0.978 | [4] 0.979 | [5] 1.02 | [6] 0.96 | [7] 0.961 | [8] 1.03 | [9] 0.983 | [10] 1

O=C(NC(=O)c1c(F)cccc1F)Nc1ccc(Oc2ccc(C(F)(F)F)cc2Cl)cc1F
inactive: [1] 1.02 | [2] 1.02 | [3] 0.984 | [4] 1.02 | [5] 1.02 | [6] 1 | [7] 0.996 | [8] 1.05 | [9] 1.02 | [10] 1.08

C[Si](Cn1cncn1)(c1ccc(F)cc1)c1ccc(F)cc1
inactive: [1] 0.895 | [2] 0.891 | [3] 0.907 | [4] 0.854 | [5] 0.952 | [6] 0.895 | [7] 0.913 | [8] 0.923 | [9] 1 | [10] 0.931

O=C1C(Cl)=C(Cl)C(=O)c2ccccc21
inactive: [1] 0.907 | [2] 0.987 | [3] 0.987 | [4] 0.958 | [5] 0.962 | [6] 0.996 | [7] 0.986 | [8] 0.904 | [9] 0.912 | [10] 0.988

COP(=S)(OC)Oc1cc(Cl)c(Br)cc1Cl
inactive: [1] 0.9 | [2] 0.961 | [3] 0.966 | [4] 0.995 | [5] 1.03 | [6] 0.963 | [7] 1.01 | [8] 0.971 | [9] 0.966 | [10] 0.978

CC(C)(C)C(O)C(Oc1ccc(Cl)cc1)n1cncn1 (stereo not given)
inactive: [1] 0.947 | [2] 0.985 | [3] 0.996 | [4] 1 | [5] 1.17 | [6] 0.986 | [7] 1.04 | [8] 0.943 | [9] 1.08 | [10] 1.03

O=c1[nH]c2c(c(=O)n1C1CCCCC1)CCC2
inactive: [1] 0.895 | [2] 1.01 | [3] 0.944 | [4] 0.957 | [5] 0.925 | [6] 0.978 | [7] 0.972 | [8] 0.963 | [9] 0.972 | [10] 0.95

C#CCOS(=O)OC1CCCCC1Oc1ccc(C(C)(C)C)cc1 (mixture of isomers)
inactive: [1] 1.08 | [2] 0.98 | [3] 0.976 | [4] 0.984 | [5] 0.916 | [6] 0.991 | [7] 0.99 | [8] 0.908 | [9] 0.956 | [10] 0.975

[Cl][Sn]([c]1ccccc1)([c]1ccccc1)[c]1ccccc1
active: [2] 0.0272 | [3] 0.272 | [4] 0.0162 | [5] 0.0164 | [6] 0.00729 | [7] 0.0126 | [8] 0.303 | [10] 0.152
inactive: [1] 0.915 | [9] 0.849

CCCOCCN(C(=O)CCl)c1c(CC)cccc1CC
inactive: [1] 1.11 | [2] 0.979 | [3] 0.981 | [4] 0.976 | [5] 0.919 | [6] 0.95 | [7] 0.895 | [8] 1.05 | [9] 0.971 | [10] 0.972

OC(Cc1ccccc1Cl)(Cn1[nH]cnc1=S)C1(Cl)CC1 (stereo not given)
inactive: [1] 1.02 | [2] 0.971 | [3] 0.856 | [4] 0.91 | [5] 1.04 | [6] 0.821 | [7] 0.805 | [8] 0.842 | [9] 0.985 | [10] 1.04

COP(=S)(OC)Oc1ccc([N+](=O)[O-])cc1
inactive: [1] 1.18 | [2] 0.898 | [3] 1.03 | [4] 0.888 | [5] 1.04 | [6] 0.975 | [7] 0.96 | [8] 1.03 | [9] 1.02 | [10] 0.955

O=C(Nc1ccccc1)Nc1ccnc(Cl)c1
inactive: [1] 0.926 | [2] 0.9 | [3] 0.949 | [4] 0.977 | [5] 0.926 | [6] 0.94 | [7] 0.886 | [8] 0.959 | [9] 0.941 | [10] 1.01

CN(C)c1nc(=O)n(C2CCCCC2)c(=O)n1C
inactive: [1] 0.966 | [2] 1.03 | [3] 0.985 | [4] 1 | [5] 1.07 | [6] 1.05 | [7] 1.01 | [8] 1.01 | [9] 1.02 | [10] 1.01

CC(C)N1C(=O)N(c2ccccc2)CSC1=NC(C)(C)C
inactive: [1] 0.893 | [2] 0.957 | [3] 0.902 | [4] 0.946 | [5] 0.977 | [6] 0.927 | [7] 0.981 | [8] 0.99 | [9] 1.02 | [10] 0.971

C=C(C)[C@H]1Cc2c(ccc3c2O[C@@H]2COc4cc(OC)c(OC)cc4[C@@H]2C3=O)O1
inactive: [1] 1.07 | [2] 0.985 | [3] 0.897 | [4] 0.947 | [5] 0.735 | [6] 0.965 | [7] 0.813 | [8] 1 | [9] 1.03 | [10] 0.987

CC(C)CC(C)c1sccc1NC(=O)c1cn(C)nc1C(F)(F)F (stereo not given)
inactive: [1] 0.99 | [2] 0.967 | [3] 0.94 | [4] 1.02 | [5] 1.07 | [6] 0.938 | [7] 0.942 | [8] 1.02 | [9] 1 | [10] 0.99

CCNc1nc(Cl)nc(NC(C)C)n1
inactive: [1] 1.05 | [2] 0.956 | [3] 1.01 | [4] 0.945 | [5] 0.964 | [6] 1.01 | [7] 1.01 | [8] 1.02 | [9] 0.944 | [10] 1.04

CNc1nc(C)c(C)c(OC(=O)N(C)C)n1
inactive: [1] 0.975 | [2] 0.99 | [3] 0.953 | [4] 1.02 | [5] 0.963 | [6] 0.986 | [7] 1.04 | [8] 1.04 | [9] 0.987 | [10] 0.994

CON(C)C(=O)Nc1ccc(Br)cc1
inactive: [1] 0.941 | [2] 1.01 | [3] 0.988 | [4] 0.992 | [5] 1.16 | [6] 1.02 | [7] 0.993 | [8] 1.18 | [9] 0.952 | [10] 1.1

OC(Cc1ccccc1Cl)(Cn1cncn1)C1(Cl)CC1 (stereo not given)
inactive: [1] 0.867 | [2] 0.974 | [3] 0.963 | [4] 1.01 | [5] 0.966 | [6] 0.985 | [7] 0.971 | [8] 1.01 | [9] 0.958 | [10] 0.953

COc1cc(OC)nc(Sc2cccc(Cl)c2C(=O)O)n1
inactive: [1] 1.28 | [2] 1.01 | [3] 0.98 | [4] 0.959 | [5] 0.977 | [6] 1.02 | [7] 0.986 | [8] 1 | [9] 1.01 | [10] 0.964

COC(=O)C1(O)c2ccccc2-c2ccccc21
inactive: [1] 0.893 | [2] 1.03 | [3] 0.97 | [4] 1 | [5] 1.01 | [6] 0.981 | [7] 0.984 | [8] 0.996 | [9] 0.991 | [10] 1.03

CCCCC(O)(Cn1cncn1)c1ccc(Cl)cc1Cl (stereo not given)
inactive: [1] 0.965 | [2] 0.944 | [3] 0.96 | [4] 0.97 | [5] 1.22 | [6] 0.92 | [7] 0.971 | [8] 1.02 | [9] 0.92 | [10] 1

CCOc1nc(NC)nc(NC(=O)NS(=O)(=O)c2ccccc2C(=O)OC)n1
inactive: [1] 0.947 | [2] 1.01 | [3] 1.01 | [4] 1.02 | [5] 0.97 | [6] 0.988 | [7] 0.998 | [8] 0.967 | [9] 0.979 | [10] 0.992

CCOP(=S)(OCC)OP(=S)(OCC)OCC
inactive: [1] 0.981 | [2] 0.986 | [3] 0.953 | [4] 0.993 | [5] 1.02 | [6] 0.956 | [7] 0.988 | [8] 1.01 | [9] 0.986 | [10] 1.02

Reference: the supplement of paper PMC12669032
